This note sets out measurements from PubChem BioAssay.

Activity calls are given as the source filed them.

The nature of one experiment: small-molecule microarray binders of probe aCHRDL2, primary screen, biochemical, biotinylated probe, 635/667 nm fluorescence (AID 1100). The following applies: higher = more signal.
In turn, `CCOC(=O)C1=CC[C@@H](c2ccccc2)N(S(=O)(=O)c2ccc(C)cc2)C1` showed a composite z-score of 0.931.
Still for that read-out and setting: to `CCOC(=O)[C@H]1C/C=C/C[C@H](C(=O)OCC)C(=O)O[C@H]2[C@@H](OC)O[C@H](CO)[C@@H](OC(=O)Nc3ccc(OC)cc3)[C@@H]2OC1=O` belongs 0.564; to `COC(=O)[C@H](Cc1ccccc1)N1CC(/C=C/C2CC2)=C[C@@H]1[C@@H](O)Cc1ccccc1`, -0.276; to `Cc1ccc(F)cc1S(=O)(=O)N[C@@H]1CCN(Cc2ccc(Oc3ccccc3)cc2)C1`, -0.38.
On the same count and under the same terms, to `COCCOC(=O)N1C(=O)[C@@]2(c3cc(C#Cc4ccc(OC)cc4)ccc31)[C@H](C(=O)NC[C@H](O)c1ccccc1)[C@H]1C(=O)O[C@H](c3ccccc3)[C@H](c3ccccc3)N1[C@@H]2c1ccc(O)cc1` belongs 0.234; to `CN(C)CCCNC(=O)[C@@H]1c2ccccc2C(=O)N(CC23CC4CC(CC(C4)C2)C3)[C@H]1c1ccc(CO)cc1`, 0.296.
Consider `CCOC(=O)[C@@H]1[C@@H]2C(=O)N(CC)C(=O)[C@@H]2C[C@@H]1Sc1ccccc1`, for which the composite z-score stood at 0.0774.
Same read-out and setting: to `CC(C)C(=C=CC[C@@H](O)c1ccccc1OCCO)C[C@@H](O)COCc1ccccc1` belongs 0.264.

A further experiment is described as follows: splicing luciferase reporter signal modulators, primary screen, spliceosome inhibition project, cell-based, HEK293, splice +/- reporter (AID 1101).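 Further: HEK293 cells carrying a splicing-competent luciferase reporter gene; test concentration not given here.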 The following applies: luminescence, 24 h, higher = more signal, called active from +8 up or from −8 down. In general terms: A reporter such as luciferase makes a cellular process visible.
As to `CC(C)C(O)C1C=CC2C(=O)N(C)C(=O)C2N1Nc1ccccc1` (centres undefined), the z-score was 1.01 (inactive).
Same read-out and setting: with `Cc1c(NC(=O)/C(C#N)=C/C=C/c2ccc(N(C)C)cc2)c(=O)n(-c2ccccc2)n1C` the figure was -0.0455 (inactive).
As for `COc1cc(CO)cc(I)c1O[C@H]1C=C(C(=O)NCCO)C[C@@H](N(Cc2ccc(F)cc2)C(=O)C2CCCO2)[C@@H]1O` (some centres undefined), the z-score is -0.0727 (inactive).
Regarding `O=C1C[C@@](C(=O)NCC(F)(F)F)(c2ccc([N+](=O)[O-])cc2)[C@@H](c2ccc(CO)cc2)N1C1CCCCC1`, the z-score was -0.684 (inactive).
The same measure, in the same setting: to `COC(=O)Cn1c(C(=O)N2CCCC2)cc2c1C[C@H]1CN(C(=O)c3ccccc3)[C@@](Cc3ccc(F)cc3)(C(=O)OC)[C@@H]21` belongs -1.13 (inactive).
Still for that read-out and setting: with `O=C(CS)NCCCCCCNC(=O)[C@H]1C[C@H]2C(=O)N[C@@H](Cc3ccccc3)C(=O)N2[C@H]1c1cccc(OCCO)c1` the figure was 0.479 (inactive); with `COc1cc2c(cc1OC)CN(C(=O)[C@H]1[C@@H]3C(=O)O[C@@H](c4ccccc4)[C@@H](c4ccccc4)N3[C@@H](c3ccc(OCCO)cc3)[C@]13C(=O)Nc1ccc(C#CC4(O)CCCCCC4)cc13)CC2`, 0.415 (inactive).
On the same count and under the same terms, to `O=C1O[C@H](c2ccccc2)[C@H](c2ccccc2)N2[C@H]1[C@@H](C(=O)O)[C@]1(C(=O)Nc3ccccc31)[C@H]2c1ccc(O)cc1` belongs -0.531 (inactive); to `CC(=O)N1Cc2ccccc2C[C@]2(N=C(c3ccc(OCCCO)cc3)O[C@@H]2c2ccccc2)C1=O`, -2.31 (inactive).
Take `Cc1ccc(S[C@]2(C(=O)O)CC(=O)N(Cc3ccccc3Cl)[C@@H]2c2ccc(CO)cc2)cc1`: the z-score is 1.39 (inactive).
The same measure, in the same setting: with `COc1c(C)cc(-c2cc3c(c(-c4ccccc4)n2)[Si](C(C)C)(C(C)C)OC3)cc1C` the figure was -0.0426 (inactive); with `O=C(CCCCCCC(=O)Nc1ccccc1)N/N=C/c1ccccc1`, -0.519 (inactive); with `CCOC(=O)C[C@H]1[C@H](OC(=O)Cc2ccc3c(c2)OCO3)[C@@H](NC(=O)C2CCCCC2)c2cc(OCCCO)ccc2N1C(=O)c1ccc2ccccc2n1`, -1.49 (inactive).
The same measure, in the same setting: to `O=C(NC1CC1)[C@@H]1c2ccccc2C(=O)N(Cc2ccccc2)[C@H]1c1ccc(CO)cc1` belongs 0.135 (inactive); to `NC(N)=NCc1cn(CCc2c[nH]c3ccccc23)nn1`, -0.443 (inactive).
Consider `COCCCNC(=O)[C@@]1(Sc2ccc(C)cc2)CC(=O)N(Cc2cc(C(F)(F)F)cc(C(F)(F)F)c2)[C@@H]1c1ccc(CO)cc1`, for which the z-score is 0.261 (inactive).
On the same count and under the same terms, to `O=C1O[C@@H](c2ccccc2)[C@@H](c2ccccc2)N2[C@@H](c3ccc(O)cc3)[C@]3(C(=O)Nc4ccc(C#CC5=CCCCC5)cc43)[C@@H](C(=O)N3CCN(c4ncccn4)CC3)[C@H]12` belongs -0.339 (inactive); to `COCCOC(=O)N1C(=O)[C@@]2(c3cc(C#CC4=CCCCC4)ccc31)[C@H](c1ccccc1OCCO)N1[C@H](c3ccccc3)[C@H](c3ccccc3)OC(=O)[C@H]1[C@@H]2C(=O)N1CCc2cc(OC)c(OC)cc2C1`, -0.222 (inactive); to `CC[C@H]1C2=C3C(CC[C@H]4C(OCc5ccc(F)cc5C(F)(F)F)OC[C@](C)([C@@H]34)N(C(=O)OC(C)(C)C)C2)C2COC(=O)OCC21` (some centres undefined), -0.499 (inactive).
Same read-out and setting: to `CO[C@H]1O[C@H](CO)[C@@H](OC(=O)Nc2ccccc2-c2ccccc2)[C@H](OC(=O)Nc2ccc3c(c2)OCO3)[C@@H]1OC(=O)Nc1ccc2c(c1)OCO2` belongs -1.14 (inactive); to `COCCCNC(=O)[C@@]1(Sc2ccc(C)cc2)CC(=O)N(C2Cc3ccccc3C2)[C@@H]1c1ccc(CO)cc1I`, -0.697 (inactive); to `Cc1ccc(S[C@]2(C(=O)NCc3ccccc3)CC(=O)N(C(C)C)[C@@H]2c2ccc(CO)cc2I)cc1`, 0.0407 (inactive).
Still for that read-out and setting: with `CC(C)C(O)C1C=CC2C(=O)N(C)C(=O)C2N1N(c1ccccc1)c1ccccc1` (centres undefined) the figure was 1.06 (inactive); with `O=C1OCC=C[C@H]2OC34C=CCN(Cn5nnc6ccccc65)C(=O)[C@H]3N(CCCCCCO)C(=O)[C@@H]4[C@@H]12` (some centres undefined), 0.434 (inactive); with `COC(=O)[C@@]1(Cc2ccccc2)[C@H]2c3cc(C(=O)N4CCCC4)n(Cc4cc(F)cc5c4OCOC5)c3C[C@H]2CN1C(=O)c1ccccc1`, -0.955 (inactive).
In the case of `O=C(O)[C@H](Cc1ccccc1)n1cc(-c2ccccn2)nn1`, the z-score was -0.27 (inactive).
Consider `CN(C)CCCNC(=O)[C@@]1(c2ccc([N+](=O)[O-])cc2)CC(=O)N(CC23CC4CC(CC(C4)C2)C3)[C@@H]1c1ccc(CO)cc1`, for which the z-score is -0.102 (inactive).
Still for that read-out and setting: with `CCOC(=O)C[C@H]1[C@H](OC(=O)c2ccc(-c3ccccc3)cc2)[C@@H](NC(=O)c2ccc3ccccc3n2)c2cc(OCCCO)ccc2N1C(=O)c1ccccc1` the figure was 0.0748 (inactive); with `CCOC(=O)C1=CC[C@@H](c2ccccc2)N(S(=O)(=O)c2ccc(C)cc2)C1`, 0.259 (inactive).
On the same count and under the same terms, to `CCOC(=O)[C@H]1C/C=C/C[C@H](C(=O)OCC)C(=O)O[C@H]2[C@@H](OC)O[C@H](CO)[C@@H](OC(=O)Nc3ccc(OC)cc3)[C@@H]2OC1=O` belongs 0.0675 (inactive); to `COC(=O)[C@H](Cc1ccccc1)N1CC(/C=C/C2CC2)=C[C@@H]1[C@@H](O)Cc1ccccc1`, 3.96 (inactive).
Same read-out and setting: with `Cc1ccc(F)cc1S(=O)(=O)N[C@@H]1CCN(Cc2ccc(Oc3ccccc3)cc2)C1` the figure was 1.25 (inactive).
Turning to `COCCOC(=O)N1C(=O)[C@@]2(c3cc(C#Cc4ccc(OC)cc4)ccc31)[C@H](C(=O)NC[C@H](O)c1ccccc1)[C@H]1C(=O)O[C@H](c3ccccc3)[C@H](c3ccccc3)N1[C@@H]2c1ccc(O)cc1`, the z-score was -0.577 (inactive).
On the same count and under the same terms, to `CN(C)CCCNC(=O)[C@@H]1c2ccccc2C(=O)N(CC23CC4CC(CC(C4)C2)C3)[C@H]1c1ccc(CO)cc1` belongs -0.751 (inactive); to `CCOC(=O)[C@@H]1[C@@H]2C(=O)N(CC)C(=O)[C@@H]2C[C@@H]1Sc1ccccc1`, 1.33 (inactive).
The same measure, in the same setting: to `CC(C)C(=C=CC[C@@H](O)c1ccccc1OCCO)C[C@@H](O)COCc1ccccc1` belongs -2.12 (inactive).
